Source: PubChem BioAssay (NCATS)
Inconclusive results are not listed. The source made the active and inactive calls. Calls follow the shape of the full dose curve.

What follows are compounds tested against Peroxisome proliferator-activated receptor delta (Homo sapiens) (UniProt Q03181) (assay: qHTS assay for small molecule agonists of peroxisome proliferator-activated receptor delta signaling (AID 588534;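 also: 0% = DMSO basal wells and 100% = positive control agonist at 10 µM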)). Conditions: HEK293T PPARdelta-UAS-bla, beta-lactamase ratio, 18 h; series mostly up to 76.7 µM; activation: at the top concentration.
How it was run: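 Cell-based beta-lactamase reporter assay run in agonist mode: cells seeded and incubated 5 hrs at 37 C, compounds added and incubated 18 hrs at 37 C. CCF4 dye fluorescence read after 2 hrs at RT; EC50 and efficacy from Hill fits.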

Peroxisome proliferator-activated receptor delta (Homo sapiens), sequence (Q03181 whole entry, looked up): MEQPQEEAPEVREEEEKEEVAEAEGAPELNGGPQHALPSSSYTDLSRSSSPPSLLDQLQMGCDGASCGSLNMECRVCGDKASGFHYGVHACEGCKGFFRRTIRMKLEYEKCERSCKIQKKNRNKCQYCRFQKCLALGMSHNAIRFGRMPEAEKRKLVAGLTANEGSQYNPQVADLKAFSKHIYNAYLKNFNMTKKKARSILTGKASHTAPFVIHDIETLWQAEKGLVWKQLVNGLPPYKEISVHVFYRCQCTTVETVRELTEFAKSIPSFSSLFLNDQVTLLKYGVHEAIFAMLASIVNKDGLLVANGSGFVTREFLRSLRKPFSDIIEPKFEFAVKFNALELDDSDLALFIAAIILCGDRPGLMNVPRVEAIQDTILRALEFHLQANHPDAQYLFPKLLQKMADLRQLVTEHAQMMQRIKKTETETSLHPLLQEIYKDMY

SMILES | activation | outcome
Nc1ccc(N=Nc2ccccc2)c(N)c1 | -8.6% (inactive) | –
Nc1c(N=Nc2ccc(S(=O)(=O)CCOS(=O)(=O)O)cc2)c(S(=O)(=O)O)cc2cc(S(=O)(=O)O)c(N=Nc3ccc(S(=O)(=O)CCOS(=O)(=O)O)cc3)c(O)c12 | 9.1% (inactive) | –
CCC(C)O (stereo unspecified) | 0.515% (inactive) | –
CCCCCCC(O)CCCCCCCCCCC(=O)O (stereo unspecified) | 1.3% (inactive) | –
Cc1ccc(CO)cc1 | 6.92% (inactive) | –
O=C(O)c1c(Cl)cccc1Cl | 5.15% (inactive) | –
Cc1cc(C)c(N)cc1C | 5.22% (inactive) | –
CC(C)(c1cc(Br)c(O)c(Br)c1)c1cc(Br)c(O)c(Br)c1 | – | inactive
CCCCCCCCCCCCCCCCCC(=O)OC[C@@H](O)[C@H]1OC[C@H](O)[C@H]1O | 4.06% (inactive) | –
CC(C)OC(=O)c1ccccc1C(=O)OC(C)C | -0.726% (inactive) | –
CN(C)c1nc(=O)n(C2CCC(O)CC2)c(=O)n1C (stereo unspecified) | 2.35% (inactive) | –
CC(C=O)Cc1ccc(C(C)(C)C)cc1 (stereo unspecified) | – | inactive
CSc1ccc(Cl)cc1 | 7.79% (inactive) | –
CCCCOCCOCCOCCCC | 10.6% (inactive) | –
Cc1ccccc1C(N)=O | 9.67% (inactive) | –
CC(N)CN (stereo unspecified) | 3.86% (inactive) | –
CC(CCC(=O)O)(c1ccc(O)cc1)c1ccc(O)cc1 | – | inactive
CO/N=C1\C[C@]2(C[C@@H]3C[C@@H](C/C=C(\C)C[C@@H](C)/C=C/C=C4\CO[C@@H]5[C@H](O)C(C)=C[C@@H](C(=O)O3)[C@]45O)O2)O[C@H](/C(C)=C/C(C)C)[C@H]1C | -5.94% (inactive) | –
CCCCOCCOCCOC(=O)CCCCC(=O)OCCOCCOCCCC | 0.957% (inactive) | –
CC(=O)c1c(C)c([N+](=O)[O-])c(C(C)(C)C)c([N+](=O)[O-])c1C | 8.92% (inactive) | –
CCNc1cc(O)ccc1C | 2.73% (inactive) | –
